PubChem BioAssay (EPA / NIEHS)
Values joined by “and” are separate entries in the source; they are usually repeats but may differ in a detail not shown here. Equal values may be shown once. Some compounds were tested as several samples or in several runs, with calls that do not always agree. Active and inactive are the calls of the source. Rule for the calls: active = hit-call score of the fitted dose curve at least 0.9, where 1 is the maximum; inactive = score below 0.9.

biological target: Hypoxia-inducible factor 1-alpha (Homo sapiens) (UniProt Q16665); experiment: ATG_HIF1a_CIS: Attagene CIS-FACTORIAL HepG2 Assay for human Hypoxia Inducible Factor 1 (HIF1A) (AID 2282951); settings: HepG2 Attagene cis-factorial HIF1a reporter transcription; actives raise or lower the signal
Description: ATG_CIS is a cell-based, multiplexed-readout assay that uses HepG2, a human liver cell line, with measurements taken at 24 hours after chemical dosing in a 24-well plate.ATG_HIF1a_CIS is one of 52 assay component(s) measured or calculated from the ATG_CIS assay. It is designed to make measurements of mRNA induction, a form of inducible reporter, as detected with fluorescence intensity signals by Reverse transcription polymerase chain reaction (RT-PCR) and Capillary electrophoresis technology.Data from the assay component ATG_HIF1a_CIS was analyzed into 1 assay endpoint. This assay endpoint, ATG_HIF1a_CIS, was analyzed with bidirectional fitting relative to DMSO as the negative control and baseline of activity. Using a type of inducible reporter, measures of mRNA for gain or loss-of-signal activity can be used to understand the reporter gene at the transcription factor-level as they relate to the gene HIF1A. Furthermore, this assay endpoint can be referred to as a primary readout, because this assay has produced multiple assay endpoints where this one serves a reporter gene function. To generalize the intended target to other relatable targets, this assay endpoint is annotated to the dna binding intended target family, where the subfamily is basic helix-loop-helix protein.
Human liver HepG2 cells are transiently transfected with multiple reporter transcription units (MRTUs) in 6-well plates using FuGene 6 reagent (Roche; 3 ml FuGene/1 mg DNA). The MRTU constructs are regulated by a cis-regulating element (promoter). […] A major difference between the CIS and TRANS system is that in CIS activities of endogenous TFs are measured, whereas the TRANS assay evaluates changes in activities of exogenous, chimeric NR-Gal4 proteins. […] At the end of 24 hour incubation, total RNA was isolated using TriZol reagent (Invitrogen). The isolated RNA is then reverse-transcribed using oligo(dT) primer and Mo-MLV reverse transcriptase (Invitrogen) with DNAse I (Ambion) treatment for 30 min. The one-tenth of the produced cDNA was amplified by PCR using Taq DNA polymerase (Invitrogen) and two reporter sequence-specific primers. The PCR products were fluorescently labeled by primer extension with 6-arboxyfluorescein (6-FAM) 5'-labeled reporter sequence-specific primer (2 min at 95 C, 20 s at 68 C and 10 min at 72 C) and these products were digested with 5U of HpaI (New England Biolabs) for 2h at 37 C. The fragments were purified using Qiaquick PCR columns (Qiagen), analyzed on an ABI 3130xL genetic analyzer (Applied Biosystems) with peak positions identified by using a set of X-rhodamine (ROX)-labeled MapMarker1000 molecular weight standards (BioVentures). The raw capillary electrophoresis data was processed using Attagraph software (Attagene).

Hypoxia-inducible factor 1-alpha (Homo sapiens), sequence (Q16665 whole entry, looked up): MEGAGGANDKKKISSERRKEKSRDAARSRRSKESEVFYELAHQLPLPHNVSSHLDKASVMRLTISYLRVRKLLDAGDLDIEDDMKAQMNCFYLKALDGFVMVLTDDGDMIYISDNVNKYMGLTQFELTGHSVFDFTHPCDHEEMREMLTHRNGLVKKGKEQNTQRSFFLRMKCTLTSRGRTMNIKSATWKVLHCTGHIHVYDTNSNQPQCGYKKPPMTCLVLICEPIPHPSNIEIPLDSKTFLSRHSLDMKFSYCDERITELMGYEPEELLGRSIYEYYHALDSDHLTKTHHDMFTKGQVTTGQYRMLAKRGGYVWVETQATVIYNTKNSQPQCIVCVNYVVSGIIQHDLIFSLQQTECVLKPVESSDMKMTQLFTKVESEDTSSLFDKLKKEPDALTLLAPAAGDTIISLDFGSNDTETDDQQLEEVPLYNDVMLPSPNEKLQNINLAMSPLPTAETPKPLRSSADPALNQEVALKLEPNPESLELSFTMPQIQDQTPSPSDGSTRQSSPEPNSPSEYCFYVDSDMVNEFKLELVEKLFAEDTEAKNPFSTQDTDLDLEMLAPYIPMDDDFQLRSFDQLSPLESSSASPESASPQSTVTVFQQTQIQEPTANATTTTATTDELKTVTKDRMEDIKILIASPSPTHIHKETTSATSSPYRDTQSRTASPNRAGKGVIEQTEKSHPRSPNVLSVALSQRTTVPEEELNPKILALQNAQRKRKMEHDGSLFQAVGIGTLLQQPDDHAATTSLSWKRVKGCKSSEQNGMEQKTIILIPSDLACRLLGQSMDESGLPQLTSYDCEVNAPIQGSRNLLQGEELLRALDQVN

With `CC(=O)CCC=C(C)CCC=C(C)C` as the molecule, how does the outcome read?
The outcome was “inactive”.

For `CC(=O)CC(C)(C)C1CCCCC1`, which outcome is on record?
The outcome was “inactive”.

`CC(=O)C1=C(C)[C@@H]2C[C@@]3(C1)[C@H](C)CC[C@H]3C2(C)C` was tested. Which AC50 did it give?
Its AC50 is 131 µM (active).

For `CC(C)=CC(=O)O`, which outcome is on record?
The outcome was “inactive”.

For `CCCc1ccc(O)cc1`, which outcome is on record?
Its outcome is “inactive”.

Which outcome does the source give for `CCC(=O)OC/C=C(\C)CCC=C(C)C` here?
The outcome was “inactive”.

Which outcome does the source give for `COc1ccccc1O` here?
Its outcome is “inactive”.

For `O=C(C=Cc1ccccc1)OCCCc1ccccc1`, which outcome is on record?
The outcome was “inactive”.

Which outcome does the source give for `CC(=O)CC(=O)N(C)C` here?
The outcome was “inactive”.

With `O=C(OCc1ccccc1)c1ccccc1O` as the molecule, how does the outcome read?
Its outcome is “inactive”.

How did the outcome turn out when `NC(N)=S` was run?
The outcome was “inactive”.

With `CC1=CCC(C(C)(C)O)CC1` (stereo not given) as the molecule, how does the outcome read?
The outcome was “inactive”.

With `C=CC(=O)OCCCCCC` as the molecule, how does the outcome read?
The outcome was “inactive”.

For `CC(=O)CCC(=O)O`, which outcome is on record?
Its outcome is “inactive”.

Which outcome does the source give for `CCC(C)(C)C1CCC(=O)CC1` here?
The outcome was “inactive”.

Which outcome does the source give for `CC(CO)(CO)[N+](=O)[O-]` here?
The outcome was “inactive”.

For `C#C[C@]1(O)CC[C@H]2[C@@H]3CCc4cc(O)ccc4[C@H]3CC[C@@]21C`, which outcome is on record?
The outcome was “inactive”.

What about the AC50 of the same molecule?
Its AC50 is 49 µM (active) and 67.4 µM (active).

`CCCC[N+](C)(CCCC)CCCC` was tested. Which outcome did it give?
The outcome was “inactive”.

With `CCCCOCCOC(=O)c1ccccc1C(=O)OCCOCCCC` as the molecule, how does the outcome read?
Its outcome is “inactive”.

How did the outcome turn out when `CCOCC(C)O` (stereo not given) was run?
The outcome was “inactive”.

`CC1=CC[C@@H](C(C)(C)O)CC1` was tested. Which outcome did it give?
The outcome was “inactive”.

With `C1CCCNCC1` as the molecule, how does the outcome read?
The outcome was “inactive”.

With `ClCCOCCOCCCl` as the molecule, how does the outcome read?
The outcome was “inactive”.

With `c1ccc2c(c1)-c1ccc3ccc4cccc5cc-2c1c3c45` as the molecule, how does the AC50 read?
The AC50 was 0.0166 µM (active).

How did the outcome turn out when `c1ccc2scnc2c1` was run?
The outcome was “inactive”.

Which outcome does the source give for `C=C(C)C(=O)OCCOCCOC(=O)C(=C)C` here?
Its outcome is “inactive”.

How did the outcome turn out when `CC12CCC(C1)C(C)(C)C2O` (stereo not given) was run?
Its outcome is “inactive”.

Which outcome does the source give for `CC(O)COCC(C)O` (stereo not given) here?
The outcome was “inactive”.

Which AC50 does the source give for `C=CCOC(=O)/C=C\C(=O)OCC=C` here?
Its AC50 is 18.6 µM (active).

`Nc1ccc(O)c(N)c1` was tested. Which outcome did it give?
Its outcome is “inactive”.

For `Cc1ccncc1`, which outcome is on record?
The outcome was “inactive”.

`CCCOC(=O)CC` was tested. Which outcome did it give?
The outcome was “inactive”.

With `OC[C@H]1O[C@@H](O[C@H]2[C@H](O)[C@@H](O)[C@H](O)O[C@@H]2CO)[C@H](O)[C@@H](O)[C@H]1O` as the molecule, how does the outcome read?
Its outcome is “inactive”.

For `CC(C)(C)c1ccc(S)cc1`, which outcome is on record?
Its outcome is “inactive”.

How did the outcome turn out when `CC(O)CNCC(C)O` (stereo not given) was run?
Its outcome is “inactive”.

Which outcome does the source give for `CCCCCCCCCOS(=O)(=O)O` here?
Its outcome is “inactive”.

`O=[N+]([O-])c1cc(N(CCO)CCO)ccc1NCCO` was tested. Which outcome did it give?
The outcome was “inactive”.

Which outcome does the source give for `c1coc(CNc2ncnc3nc[nH]c23)c1` here?
Its outcome is “inactive”.

How did the outcome turn out when `CC(O)CN` (stereo not given) was run?
The outcome was “inactive”.
